# SIRT5 inh – SIRT5 desuccinylase inhibitors, primary screen, biochemical, fluorescence imaging, single point, set 5. NAD-dependent protein deacylase sirtuin-5, mitochondrial (Homo sapiens), Q9NXA8. Purified SirT5, succinyl-peptide AMC, trypsin-coupled fluorescence. inhibition, % at 15 µM. 330,000 tested, 1.1% active. AID 652115, 2013; in the data active means inhibition above about 15%
# FGF22 binding-1 – binders of human FGF22 protein, primary screen, FGF22 synaptogenesis inhibitor project, biophysical, thermal shift, single point | Fibroblast growth factor 22 (Homo sapiens), Q9HCT0 | recombinant FGF22 thermal shift, SYPRO orange fluorescence; percent of sucrose octasulfate shift, DMSO zero | activity (Tm shift, normalised), % at 9.99 µM | 340,000 tested, 1.5% active | AID 651658, 2012;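 active means mean Tm shift, scaled 0 neutral to 100 positive control, at about 1.3% or above, every replicate too, limit read from the data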
# CASP6 VEID inh – human caspase-6 inhibitors, primary screen, biochemical, VEID-R110 fluorescence, single point, set 2. inhibition, % at 12.5 µM. purified caspase-6, Z-VEID-R110 cleavage fluorescence. 350,000 tested, 0.53% active. P55212;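 active means mean inhibition across replicates at least about 35%, with every replicate also reaching that limit, limit read from the data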;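 further: 0% = median of neutral control wells and 100% = no fluorescence left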
# ERAP1 inh – human ERAP1 aminopeptidase inhibitors, primary screen, biochemical, single point, plate reader; recombinant ERAP1, Leu-AMC fluorescence, 60 min; 340,000 tested, 0.15% active; inhibition, % at 10.7 µM; Endoplasmic reticulum aminopeptidase 1 (Homo sapiens), Q9NZ08; AID 652197, 2013;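 active means mean replicate inhibition of at least 30%, or all replicates individually reaching that 30% level; inactive means mean below 30% and not every replicate reaching it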;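 further: 0% = neutral control wells and 100% = L-leucinethiol positive control wells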
# Target sequence (Q9NZ08 whole entry, looked up): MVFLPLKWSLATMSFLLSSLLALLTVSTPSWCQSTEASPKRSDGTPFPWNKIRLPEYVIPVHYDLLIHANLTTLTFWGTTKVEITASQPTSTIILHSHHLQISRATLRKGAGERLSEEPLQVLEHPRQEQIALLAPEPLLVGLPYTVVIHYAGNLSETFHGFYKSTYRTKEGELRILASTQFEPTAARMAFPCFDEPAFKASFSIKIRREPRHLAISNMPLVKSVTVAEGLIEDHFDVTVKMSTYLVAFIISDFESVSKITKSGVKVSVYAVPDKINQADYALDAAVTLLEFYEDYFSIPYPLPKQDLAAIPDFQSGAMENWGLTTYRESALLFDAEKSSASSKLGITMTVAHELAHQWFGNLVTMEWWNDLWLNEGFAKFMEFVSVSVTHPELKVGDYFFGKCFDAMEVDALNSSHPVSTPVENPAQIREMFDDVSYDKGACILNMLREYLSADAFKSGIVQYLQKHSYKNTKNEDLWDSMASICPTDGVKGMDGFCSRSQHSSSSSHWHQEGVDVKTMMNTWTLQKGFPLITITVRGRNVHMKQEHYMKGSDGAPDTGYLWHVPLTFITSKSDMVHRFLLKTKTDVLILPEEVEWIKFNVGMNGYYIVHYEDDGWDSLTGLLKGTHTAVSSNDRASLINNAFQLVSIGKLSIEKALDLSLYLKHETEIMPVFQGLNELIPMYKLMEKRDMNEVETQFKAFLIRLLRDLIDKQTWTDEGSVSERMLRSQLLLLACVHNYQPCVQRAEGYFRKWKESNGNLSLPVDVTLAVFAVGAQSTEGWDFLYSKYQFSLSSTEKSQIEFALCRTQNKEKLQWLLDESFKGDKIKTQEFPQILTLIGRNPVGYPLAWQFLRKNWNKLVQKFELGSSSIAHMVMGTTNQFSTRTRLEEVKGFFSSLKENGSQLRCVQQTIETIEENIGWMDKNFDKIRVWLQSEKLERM
# FGF22 binding-2 – binders of human FGF22 protein, dose response, FGF22 synaptogenesis inhibitor project, biophysical, thermal shift, cherry-pick retest; shares compounds with FGF22 binding-1; 1,000 tested, 2% active; thermal shift activity, °C (ΔTm) at 38 µM; recombinant FGF22 thermal shift, SYPRO orange fluorescence;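 active means fitted rise in melting shift crosses a set limit at or below the top valid dose tested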
# FGF22 TSA DP – binders of human FGF22 protein, dose response, FGF22 synaptogenesis inhibitor project, biophysical, thermal shift, dry powder | shares compounds with FGF22 binding-1 | Thermal shift assay, SYPRO orange, melting temperature shift | Tm shift (activity), % at 38 µM | 50 tested, under 10 active | AID 743017, 2013;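 active means compounds whose fitted dose curve of melting temperature shift rises past a set threshold within the tested doses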
# SYPRO no-protein – compound-only thermal shift signal without protein, dose response, artefact control for FGF22 binder project, biochemical, cherry-picked samples, RT-PCR instrument; AC50, µM (highest dose often 38 µM); compound-only SYPRO orange thermal shift counter-screen, no protein; 1,000 tested, 2% active; shares compounds with FGF22 binding-1;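 active means rising signal whose fitted curve reaches the 0.54 level within the top valid dose, showing a melting point, actives reach about 13 µM in these data; inactive means the rest, including activity in the opposite direction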; further: value is where the raw curve crosses a fixed level and not half-maximal
# * marks the source's active call; other numbers are inactive results; i = inactive; x = no result shown; ! = not confirmed by another sample; [ ] = remark or other dose. The list is not random: actives were taken first. Their share in the collection is about 3.1%.
SMILES,SIRT5 inh,FGF22 binding-1,CASP6 VEID inh,ERAP1 inh,FGF22 binding-2,SYPRO no-protein,others
O=C(NCc1ccc(Cl)cc1)c1n[nH]c([N+](=O)[O-])c1Cl,-1,4.2*,-1,3,0.34,i,
CCC(=O)NC[C@H]1[C@H](c2ccc(-c3cccc(F)c3)cc2)[C@@H](CO)N1C(=O)CC,1,0,-1,-1,x,x,
O=[N+]([O-])c1ccc(/C=N/Nc2ccc3ccccc3c2)o1,-1,2.1*,1,-6,-0.088,i,
C[C@H](NC(=O)[C@@H]1CCCN1C(=O)[C@@H]1CCCN1C(=O)OC(C)(C)C)c1ccccc1,16*,0,1,0,x,x,
Nc1ccn(C2CCCCO2)c(=O)n1 (stereo not given),x,1,2,-2,x,x,
Cc1noc(C)c1S(=O)(=O)Nc1ccc2c(c1)C(=O)N([C@@H](C)CO)C[C@@H](C)[C@H](CN(C)Cc1ccc(Cl)c(Cl)c1)O2,4,0,-2,-1,x,x,
CN1/C(=C\C(=O)c2cccc([N+](=O)[O-])c2)Sc2ccccc21,-2,2.2*,-1,3,0.013,i,
C[C@H](O)C#Cc1cnc2c(c1)C(=O)N([C@H](C)CO)C[C@H](C)[C@H](CN(C)C(=O)Cc1ccccn1)O2,-1,0,-1,0,x,x,
CC(=O)N1[C@H](CO)[C@@H](c2ccccc2)C12CN(C(=O)Cc1ccccc1)C2,0,1.6*,-1,5,-0.025,i,
Cc1ccc(S(=O)(=O)Nc2ccc3c(c2)C(=O)N([C@@H](C)CO)C[C@@H](C)[C@@H](CN(C)C)O3)cc1,-1,1.9*,-2,-2,-0.025,i,
CS(=O)(=O)N1CC2(C1)[C@@H](c1ccccc1)[C@@H](CO)N2Cc1ccc(F)cc1,5,1.9*,1,1,0.087[42 µM],i,
Cc1ccc(-c2nn(C)c(=O)c3ccccc23)cc1S(=O)(=O)NCCN(C)C,-2,0,5,-4,x,x,
O=C(O)c1cccc(NS(=O)(=O)c2ccc(-c3ccc(S(=O)(=O)Nc4cccc(C(=O)O)c4)cc3)cc2)c1,0,21*,3,-17,-0.46,i,
CCC(=O)Nc1ccc2c(c1)C(=O)N(C)C[C@H](OC)[C@@H](C)CN(C(=O)CC)[C@@H](C)CO2,2,1.5*,-1,-2,0.13[42 µM],i,
C[C@H]1CN([C@@H](C)CO)C(=O)c2cc(C#Cc3ccccc3F)cnc2O[C@H]1CN(C)S(=O)(=O)c1ccccc1,-2,1.7*,-1,-1,0.086[42 µM],i,
CC(=O)NC(NC(=S)Nc1ccccc1Br)C(Cl)(Cl)Cl (stereo not given),-2,0,-2,-1,x,x,
C[C@@H]1CN([C@H](C)CO)S(=O)(=O)c2ccc(C3=CCCCC3)cc2O[C@H]1CN(C)C(=O)CN(C)C,7,1.2*,2,-7,0.22[42 µM],i,
Cc1cc(Cl)ccc1Oc1ncnc2onc(C)c12,-1,0,2,2,x,x,
CCC(=O)Nc1ccc2c(c1)C(=O)N(C)C[C@@H](OC)[C@H](C)CN(C(=O)COC)[C@H](C)CO2,x,0,-2,0,x,x,
CCN(CC)S(=O)(=O)c1ccc(C(=O)NNC2=NS(=O)(=O)c3ccccc32)cc1,1,0,-1,0,x,x,
C[C@@H]1CN([C@H](C)CO)C(=O)Cc2cc(NC(=O)Nc3ccc(F)cc3)ccc2O[C@H]1CN(C)S(=O)(=O)c1cccs1,0,0,-3,1,x,x,
O=C(CCc1ccc(O)cc1)c1c(O)cc(O)cc1O,x,2.8*,14,x,0.51,2.9µM*,
O=C(Nc1cc(Cl)cc(Cl)c1)N[C@@H]1CC[C@@H](CCNS(=O)(=O)c2cccc(F)c2)O[C@H]1CO,-3,2.6*,-2,-1,-0.22[42 µM],i,FGF22 TSA DP=0
C[C@H]1CN([C@@H](C)CO)C(=O)c2cc(C#CC3CCCCC3)cnc2O[C@H]1CN(C)C(=O)Cc1ccccn1,1,0,-1,1,x,x,
C/C(=N\NC(=O)c1ccc2c(c1)OCO2)c1ccc2c(c1)OCO2,1,0,4,-3,x,x,
SMILES,SIRT5 inh,FGF22 binding-1,CASP6 VEID inh,ERAP1 inh,FGF22 binding-2,SYPRO no-protein,others
COC(=O)C[C@H]1CC[C@@H]2[C@@H](COc3ccc(NC(=O)Nc4ccc(C#N)cc4)cc3C(=O)N2C)O1,1,1.3*,0,-2,-0.13,2.4µM*,FGF22 TSA DP=0
CC(C)C#Cc1cnc2c(c1)C(=O)N([C@H](C)CO)C[C@@H](C)[C@H](CN(C)C(=O)c1cccc(F)c1)O2,1,1,-3,1,x,x,
O=C(c1ccc(F)cc1)N1CC(=O)N2[C@H](CO)[C@@H](c3ccc(C#Cc4ccc(F)cc4)cc3)[C@@H]2C1,-3,x,1,1,x,x,
Cc1cc(C)c(C)c(S(=O)(=O)Nc2ccccc2C(=O)O)c1C,-4,1.4*,-3,-12,0.15,i,
CCc1nnc(NS(=O)(=O)c2ccc(NC(=S)NC(=O)/C=C/c3ccc([N+](=O)[O-])cc3)cc2)s1,3,2.5*,3,2,-0.005,i,
Cc1cc(C(=O)Nc2cccc3ccccc23)n(-c2ccccc2)n1,-7,3.2*,3,-2,0.14,i,
O=C(Nc1cccc(C(F)(F)F)c1)c1cccc(NS(=O)(=O)c2ccc(O)c(C(=O)O)c2)c1,4,1.7*,39*,-2,0.37,i,
CS(=O)(=O)N(CC(=O)NCC1CCCO1)c1cc(Cl)cc(Cl)c1 (stereo not given),0,0,0,8,x,x,
CO[C@@H]1CN(C)C(=O)c2ccc(NC(=O)C3CCC3)cc2OC[C@H](C)N(Cc2ccncc2)C[C@H]1C,-2,0,4,1,x,x,
CC(C)NC(=O)Nc1ccc2c(c1)CC(=O)N([C@@H](C)CO)C[C@@H](C)[C@H](CN(C)Cc1ccc(C(=O)Nc3ccccc3N)cc1)O2,-3,0,0,1,x,x,
COc1cc(/C=N/NC(=O)c2[nH]nc3c2CCc2ccccc2-3)ccc1O,3,1.7*,0,3,0.68,i,
COC(=O)c1cc(OC)c(OC)cc1NC(=O)c1cccc(C)c1,-4,0,1,0,x,x,
COc1cc(NC(=O)c2cnc(N)s2)cc(C(=O)Nc2cccc(C(F)(F)F)c2)c1,-4,1.7*!,-2,-1,0.064,i,
C/C=C/c1ccc([C@@H]2[C@H](C#N)N(C(=O)CN3CCOCC3)[C@H]2CO)cc1,-3,2.3*,3,-5,0.16[42 µM],i,

# Source: PubChem BioAssay (Broad Institute)
